An excerpt weighted towards active compounds, which were near 2.7% of everything screened.
PGC1a acetyl inh: lowers PGC1a acetylation signal in U2OS cells; AlphaScreen anti-acetyl-lysine; with virally co-expressed GCN5 acetyltransferase; inhibition, % at 15.6 µM; actives 0.17% (n = 350,000);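 active = every replicate shows inhibition of at least 40%; inconclusive = mean inhibition at least 40% but some replicate below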;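 also: 0% = neutral control wells and 100% = positive control wells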
HIV Env fusion: blocks HIV Env-driven cell-cell fusion; HeLa-JRFL Env/CEM21 cell fusion, luciferase; actives 1.1% (n = 360,000); AID 651610; inhibition, % at 12.3 µM;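 active = mean replicate inhibition score of at least 50 and every replicate individually at or above 50; inconclusive = only one of the two criteria met; inactive = mean below 50 and not all replicates reaching 50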;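 also: 0% = plate neutral controls and 100% = maraviroc near 300 nM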
EWS-Fli block: EWS/Fli transcriptional activity inhibition; A673 NR0B1-luciferase reporter, viability-normalised; inhibition, % at 12.6 µM; actives 0.67% (n = 350,000);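 active = mean inhibition of at least 50% after viability correction, with every replicate also passing that limit; inconclusive = mean reaches 50% but only one of two replicates passes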;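 also: firefly luciferase signal divided by Alamar Blue viability fluorescence both relative to DMSO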
GSIS activator: primary screen for activators of insulin secretion dependent on glucose, INS-1E cells, GLuc reporter luminescence; AID 743287; actives 0.61% (n = 370,000); activation, % at 16.6 µM; INS-1E GLuc reporter insulin secretion, 2-3 h;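 active = lowest replicate activation of at least 40%, so every replicate reaches that level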;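 also: 0% = median of neutral control wells and 100% = median of IBMX positive control wells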
CFTR F508del cor: correctors of CFTR F508del function in bronchial epithelial cells. CFBE cells, YFP halide quenching; stimulated with forskolin plus potentiator P3; % fluorescence drop versus neutral controls. activity (quench increase), % at 7.58 µM. actives 0.36% (n = 350,000). AID 720511;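 active = mean added fluorescence quench of at least 8% versus neutral control, with both replicates also reaching 8%; inconclusive = only one of the mean or replicate conditions met; inactive = mean below 8% and not both replicates reaching 8%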;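 also: cells transiently co-express mutant CFTR-F508del with the halide-sensitive YFP; corrector assay measuring rescue of mutant channel to the surface after 24 h compound exposure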
PAX8 inh HTS: inhibitors of PAX8 transcriptional activity in RMG-I cells | RMG-I TPO-luciferase reporter, SteadyGlo, 24 h | inhibition, % at 12.6 µM | actives 1.2% (n = 360,000) | AID 652154;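 active = mean replicate inhibition at least 60% with every replicate also reaching 60%; inconclusive = only one of the two criteria is met; inactive = mean below 60% and not all replicates reaching 60%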;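 also: luciferase light reporting Pax8 driven TPO promoter activity; plate controls were median of neutral control wells for no effect and mitoxantrone controls for full effect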
Active calls of the source: *; ? = inconclusive; . = not tested or not shown; [ ] = another dose, or the depositor's remark.

SMILES	PGC1a acetyl inh	HIV Env fusion	EWS-Fli block	GSIS activator	CFTR F508del cor	PAX8 inh HTS
O=C(Nc1ccc(Br)cc1)c1cc2ccccn2n1	-8	-105	-106	54*	1	-171
C/C(Cl)=C\Cn1c(N2CCCC2)nc2c1c(=O)[nH]c(=O)n2C	11	.	.	49*	.	.
COc1ccc(NC(=O)C2CCCN2C(=O)NCc2ccccc2)cc1OC (configuration not stated)	.	13	.	.	.	-2
C[C@@H]1CN([C@@H](C)CO)C(=O)c2cccc(NC(=O)Nc3ccccc3)c2O[C@@H]1CN(C)Cc1ccc(C(=O)Nc2ccccc2N)cc1	-2	-125[16.7 µM]	49	-6	1	68*
C[C@H](CO)N1C[C@H](C)[C@H](CN(C)C(=O)CN(C)C)Oc2cc(C#Cc3ccccc3)ccc2S1(=O)=O	-22	7[16.7 µM]	-15	18	4	.
C[C@H]1CCCCO[C@@H](CN(C)Cc2ccc(C(F)(F)F)cc2)[C@@H](C)CN([C@@H](C)CO)C(=O)c2cc(NC(=O)c3ccccc3)ccc2O1	-2	69*[16.7 µM]	14	-18	1	87*
Cc1ccccc1-n1sc2cc(F)ccc2c1=O	-4	-16	29	45*	-7	-2
N#Cc1c(C#N)c(SSc2c(C#N)c(C#N)c(N)n2-c2ccccc2)n(-c2ccccc2)c1N	-2	-11	51*	20	-1	-24
COC(=O)c1ccc2nc(Nc3nc4ccc(F)cc4s3)sc2c1	-3	57*	77*	.	.	80*
CCCNC(=O)C[C@H]1C[C@H]2c3cc(NC(=O)c4cccnc4)ccc3O[C@H]2[C@@H](CO)O1	5	8[16.7 µM]	0	0	-3	-7
COc1ccc(NC(=O)N[C@H]2CC[C@@H](CCn3cc(-c4ccccn4)nn3)O[C@H]2CO)cc1	-2	5[16.7 µM]	2	10	0	2
CC(=O)c1c(C)[nH]c(C(=O)OCC(=O)NCc2ccc(Cl)cc2)c1C	-8	?	9	-9	12*	30
O=[N+]([O-])c1cc(C(F)(F)F)cc([N+](=O)[O-])c1NCCNC(=S)Nc1ccc(Cl)c(Cl)c1	6	57*	7	0	2	29
CC(=O)c1ccc(Nc2cc(C)nc3c(C)cc(C)cc23)cc1	39	-20	16	11	17*	20
COCCNC(=O)C[C@@H]1C[C@H]2c3cc(NC(=O)Cc4ccncc4)ccc3O[C@H]2[C@@H](CO)O1	17	0[16.7 µM]	2	20	0	-3
C[C@H]1CCCCO[C@H](CN(C)Cc2ccccc2)[C@@H](C)CN([C@@H](C)CO)C(=O)c2cc(N(C)C)ccc2O1	-9	17[16.7 µM]	1	-9	0	-1
CC1CCCN(S(=O)(=O)c2ccc(NC(=O)CNC3CCCC3)cc2)C1 (configuration not stated)	.	7	4	12	2	4
COc1ccc(C(=O)NCc2cc(C)nc3ccccc23)cc1	.	20	53*	-2	2	37
C[C@H](CO)N1C[C@H](C)[C@@H](CN(C)CC2CCCCC2)OCCCC[C@H](C)Oc2ccc(NC(=O)Nc3ccc(C(F)(F)F)cc3)cc2C1=O	4	5[16.7 µM]	60*	-20	0	14
C=C1C(=O)[C@]23C[C@H]1CC[C@H]2[C@]1(C)[C@@H](OC(C)=O)CC[C@@](C)(C(=O)O)[C@H]1C[C@@H]3OC(C)=O	-11	-20	10	-41	-4	86*
COc1ccc2nc(C)cc(N/N=C/c3ccc(F)cc3)c2c1	94*	90*	71*	3	-1	33
COCC(=O)N(C)C[C@@H]1Oc2ncc(C#Cc3ccc(F)cc3)cc2C(=O)N([C@@H](C)CO)C[C@@H]1C	7	7[16.7 µM]	-23	11	-3	.
CCN(C(=O)COC(=O)c1cc2c(s1)CCCC2)c1c(N)n(Cc2ccccc2)c(=O)[nH]c1=O	.	.	-1	-9	15*	-6
O=C(CCS(=O)(=O)c1ccccc1)Nc1ccccn1	10	-7	0	-17	1	-22
COc1ccc(N2C(=O)CC(Sc3nc(C)cc(C)c3C#N)C2=O)cc1 (configuration not stated)	0	-25	.	63*	.	.
CC(C)NC(=O)Nc1ccc2c(c1)C(=O)N([C@@H](C)CO)C[C@@H](C)[C@H](CN(C)CC1CCCCC1)OCCCC[C@H](C)O2	0	11[16.7 µM]	.	19	1	6
